Molecules are shown by their SMILES. Records with an inconclusive call do not appear. A number with no mark means an inactive call. The source made the active and inactive calls. Calls come from the whole dose curve; as a rule, active = well fitted cell-killing curve with a large enough effect; inconclusive = small, poorly fitted or top-dose-only effect; inactive = flat fitted curve, though single readings scatter.

The values below come from PubChem BioAssay (NCATS).
Potency is the fitted concentration of half-maximal effect.

The nature of this experiment: Cell Viability - LYMP2-009 (AID 968).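 For activity change, negative = viability loss: 0% = DMSO alone and the full-kill end = tetraoctylammonium bromide at 92 µM.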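 Note: cells exposed to compound for 24 h at 37 °C; nearly all actives have a fitted effect of over 55% in size.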 The conditions noted are these: LYMP2-009 lymphoblastoid cell viability; series mostly up to 92.2 µM; activity change, negative = viability loss: at the top concentration. An excerpt:
NIH Chemical Genomics Center [NCGC]
NIH Molecular Libraries Screening Centers Network [MLSCN]
National Institutes of Environmental Health Sciences [NIEHS]
National Toxicology Program [NTP]
We have developed a 1536-well cell-based assay for quantitative high throughput screening (qHTS) against a number of cell lines to determine in vitro cytotoxicity of small molecules. This particular assay uses a human lymphoblastoid cell line (LYMP2-009) purchased from Coriell Institute for Medical Research.
NCGC Assay Protocol Summary:
The CellTiter-Glo luminescent cell viability assay (Promega) is a homogeneous method to measure the number of viable cells in culture. The end point readout of this assay is based on quantitation of intracellular ATP, an indicator of metabolic activity, using the luciferase reaction. Luciferase catalyzes the oxidation of beetle Luciferin to oxyluciferin and light in the presence of ATP. The luminescent signal is proportional to amount of ATP present.
Using the CellTiter-Glo luminescent cell viability assay, the amount of cellular ATP was measured in the lymphoblastoid cell line with complete culture medium following compound treatment for 24 hours. The assay was performed in opaque white Kalypsys 1536-well plates. In the screen, tetraoctylammonium bromide was used as positive control. Library compounds were measured for their ability to cause acute toxicity in the cell line, as reflected by a decrease in intracellular ATP levels, in a concentration-dependent manner. […] AC50 values were determined from concentration-response data modeled with the standard Hill equation.
qHTS protocol for CellTiter Glo lymphoblastoid cellular assay
[Step] [Parameter] [Value] [Description]
1. Reagent; 5 uL; 2500 lymphoblastoid cells/well
2. Time; 5 hr; 37 C incubation
4. Controls; 23 nL; Tetraoctylammonium bromide 6.4pM to 92 uM
5. Time; 24 hr; 37 C incubation
6. Reagent; 5 uL; CellTiter Glo reagent
7. Time; 30 min; Room Temperature
8. Detection; Luminescence; Viewlux plate reader
Keywords: cell viability, cytotoxicity, lymphoblastoid cell line, luminescence, NTPHTS, NTPHTS_NCGC, NIEHS, DSSTox, MLSMR, MLSCN, NIH Roadmap, qHTS, NCGC
Take `COc1ccccc1N`: the “activity change, negative = viability loss” value was -9.79%.

As for `CN(C)N=O`, the “activity change, negative = viability loss” value was -12.7%.

With `ClC(Cl)Br`, the “activity change, negative = viability loss” value was -1.61%.

Consider `CC(Cl)(Cl)Cl`, for which the “activity change, negative = viability loss” value is -3.08%.

As for `c1ccc(N=NNc2ccccc2)cc1`, the “activity change, negative = viability loss” value was -18.3%.

As for `CN(C)c1ccccc1`, the “activity change, negative = viability loss” value was -2.11%.

Turning to `N#CC(Cl)(Cl)Cl`, the “activity change, negative = viability loss” value is -7.38%.

On to `Nc1ccccc1-c1ccccc1`, for which the “activity change, negative = viability loss” value is -22.3%.

As to `O=[N+]([O-])c1cccc(O)c1`, the “activity change, negative = viability loss” value is -6.11%.

`O=[N+]([O-])c1cc(Cl)c(Cl)c(Cl)c1`: the “activity change, negative = viability loss” value was -12.4%.

`S=c1[nH]c2ccccc2[nH]1`: the “activity change, negative = viability loss” value was -5.03%.

Regarding `O=C(O)CBr`, the “activity change, negative = viability loss” value was -3.24%.

Consider `O=C(Cl)OCc1ccccc1`, for which the “activity change, negative = viability loss” value is -7.64%.

For `N#CC(Br)Br`, the Potency is 50.1 µM (active).

For `Nc1ccc(-c2ccc(N)cc2)cc1`, the “activity change, negative = viability loss” value is -1.96%.

Take `CCOC(=O)CBr`: the “activity change, negative = viability loss” value is -16.5%.

In the case of `CC(C)(COCC1CO1)COCC1CO1` (stereo not given), the “activity change, negative = viability loss” value was -16.6%.

As for `Clc1cccc(Cl)c1`, the “activity change, negative = viability loss” value was -11.2%.

Take `COC(=O)Nc1cccc(OC(=O)Nc2cccc(C)c2)c1`: the “activity change, negative = viability loss” value was -6.06%.

Consider `Oc1cc(Cl)cc(Cl)c1`, for which the “activity change, negative = viability loss” value was -9.91%.

As for `Oc1cccc(Cl)c1`, the “activity change, negative = viability loss” value was -13.3%.

As to `FC(Cl)(Cl)Cl`, the “activity change, negative = viability loss” value was -9.12%.

As for `[O-][Cl+2]([O-])O`, the “activity change, negative = viability loss” value was 6.17%.

As to `O=S(=O)(O)F`, the “activity change, negative = viability loss” value was -2.03%.

Consider `O=C(O)CCl`, for which the “activity change, negative = viability loss” value is -14.5%.

With `CCCCCCCCCCCCCl`, the “activity change, negative = viability loss” value is -0.394%.

Consider `c1ccc2c(c1)CCNC2`, for which the “activity change, negative = viability loss” value was -0.0923%.

As for `[O-][Cl+]O`, the “activity change, negative = viability loss” value was -6.86%.

In the case of `Oc1c(Cl)c(Cl)cc(Cl)c1Cl`, the “activity change, negative = viability loss” value was -10.1%.

Turning to `O=[N+]([O-])c1c(Cl)c(Cl)c(Cl)c(Cl)c1Cl`, the “activity change, negative = viability loss” value is -11.4%.

For the molecule `CCC[N+](=O)[O-]`, the “activity change, negative = viability loss” value was -9.78%.

As to `Cc1ccc2c(C)cccc2c1`, the “activity change, negative = viability loss” value was -2.04%.

As to `Nc1cccc(Cl)c1`, the “activity change, negative = viability loss” value was -1.22%.

`O=C(Cc1ccccc1)OCc1ccccc1`: the “activity change, negative = viability loss” value was 7.6%.

As to `Brc1ccc(Oc2ccc(Br)cc2Br)c(Br)c1`, the “activity change, negative = viability loss” value is 0.0229%.

`CCCCOC(=O)c1ccccc1N`: the “activity change, negative = viability loss” value was 0.624%.

As for `CCC#N`, the “activity change, negative = viability loss” value was -1.25%.

For the molecule `O=[N+]([O-])c1cccc2c([N+](=O)[O-])cccc12`, the “activity change, negative = viability loss” value is 4.52%.

Consider `N#CCc1ccccc1`, for which the “activity change, negative = viability loss” value was -2.98%.

With `Cc1cc(Cl)ccc1O`, the “activity change, negative = viability loss” value is -11.8%.
